Here are results for 85 compounds from PubChem BioAssay AID624330 (Southern Research Specialized Biocontainment Screening …, 2012).

Molecules are shown by their SMILES. Among all 340,000 compounds or so, about 2,100 (0.62%) were called active.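 How the source made its calls: active means first-screen hits whose inhibition reached a set limit at any dose in the follow-up dose series; inconclusive means inhibition above the set first-screen limit but never retested; inactive means the rest.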 Not all results are given here. Results with a measured potency or affinity are listed apart.

Sequence of Rac GTPase-activating protein 1 (Homo sapiens) (Q9H0H5 whole entry, looked up): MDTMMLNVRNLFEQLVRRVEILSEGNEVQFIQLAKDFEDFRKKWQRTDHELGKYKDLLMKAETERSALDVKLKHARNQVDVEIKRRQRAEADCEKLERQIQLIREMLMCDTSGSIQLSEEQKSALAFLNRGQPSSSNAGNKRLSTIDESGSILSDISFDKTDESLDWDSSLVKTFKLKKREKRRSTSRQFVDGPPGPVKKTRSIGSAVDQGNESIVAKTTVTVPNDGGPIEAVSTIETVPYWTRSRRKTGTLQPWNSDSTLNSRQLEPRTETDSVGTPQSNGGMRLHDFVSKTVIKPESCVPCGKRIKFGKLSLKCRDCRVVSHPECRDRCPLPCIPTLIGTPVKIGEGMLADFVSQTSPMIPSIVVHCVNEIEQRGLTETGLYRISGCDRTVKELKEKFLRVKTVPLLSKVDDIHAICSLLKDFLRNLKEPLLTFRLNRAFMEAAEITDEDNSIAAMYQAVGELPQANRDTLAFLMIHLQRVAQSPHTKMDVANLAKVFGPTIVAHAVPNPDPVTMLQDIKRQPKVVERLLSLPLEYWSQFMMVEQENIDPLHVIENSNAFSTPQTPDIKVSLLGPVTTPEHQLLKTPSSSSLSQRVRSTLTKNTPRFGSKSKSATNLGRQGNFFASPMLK

The test concerns the target Rac GTPase-activating protein 1 (Homo sapiens) (UniProt Q9H0H5). Kind of test: MgcRacGAP GTPase-activating activity inhibitors, confirmation, biochemical, ADP Hunter fluorescence, primary and confirmatory (AID 624330).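 Further: fluorescence reports GDP produced by GAP-driven GTP hydrolysis.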 The following applies: MgcRacGAP-stimulated Rac1 GTP hydrolysis, at 30 µM, stronger effect = higher value, GST-tagged Rac1 F28L mutant substrate.
Take `CC1=C(C(=O)OC(C)C)C(c2ccc(Br)s2)NC(=O)N1` (stereo not given): the inhibition was 1.12% (inactive).

In the case of `O=C(NCC(c1cccnc1)N1CCOCC1)C1CCCCC1` (stereo not given), the inhibition is 0.64% (inactive).

With `COC(=O)c1ccc(OC)c(CN2CCCN(Cc3ccc(F)cc3)S2(=O)=O)c1`, the inhibition was 6.78% (inactive).

`Cc1cccc(C)c1-n1cccc1/C=C1\SC(=S)N(c2cccc(C(=O)O)c2)C1=O`: the inhibition was -1.38% (inactive).

Regarding `O=C(O)CN1C(=O)/C(=C/c2ccc(SCc3ccccc3)o2)SC1=S`, the inhibition was 41% (inactive).

As to `O=C(NCC(c1ccco1)N1CCCC1)c1cccc(NS(=O)(=O)c2ccccc2)c1` (stereo not given), the inhibition is 7.02% (inactive).

Consider `COc1ccc(C2=NN(Cc3ccccc3)C3C(=O)NC(=O)C23)cc1` (stereo not given), for which the inhibition is 1.11% (inactive).

In the case of `CC(=O)C1=C(O)C(=O)N(Cc2ccccc2)C1c1ccc(N(C)C)cc1` (stereo not given), the inhibition is 5.08% (inactive).

Consider `O=C(N/C(=C/c1ccccc1)C(=O)N1CCCCCC1)c1ccccc1`, for which the inhibition is 4.23% (inactive).

Consider `O=C(N/C(=C/c1ccccc1)C(=O)N1CCCCC1)c1ccccc1`, for which the inhibition was 7.71% (inactive).

On to `Cc1cc(C)c2[nH]c(=O)c(CN(CC3CCCO3)S(=O)(=O)c3ccc4c(c3)OCCO4)cc2c1` (stereo not given), for which the inhibition was -7.75% (inactive).

As for `O=C1C2C3C=CC(C3)C2C(=O)N1Nc1c(Cl)cc(Cl)cc1Cl` (stereo not given), the inhibition is -1.67% (inactive).

As for `CCN(C(=O)CSc1nnc(-c2ccccc2Cl)n1C1CCCC1)C1CCS(=O)(=O)C1` (stereo not given), the inhibition is 10.2% (inactive).

With `C=CCn1c(SCC(=O)NC2(C#N)CCCCC2)nnc1-c1ccncc1`, the inhibition is -2.35% (inactive).

On to `CN1CCN(CCC(=O)Nc2ccc3c(c2)OCO3)CC1`, for which the inhibition is 9.52% (inactive).

For the compound `COc1ccc(S(=O)(=O)N2CCN(CC(=O)Nc3cccc(OC)c3)CC2)cc1`, the inhibition was -0.54% (inactive).

With `CC1CCCC(C)N1S(=O)(=O)c1ccc(NC(=O)CNCC2CCCO2)cc1` (stereo not given), the inhibition is 13.2% (inactive).

As for `O=C(CN1CCOCC1)Nc1cccc(S(=O)(=O)N2CCCCCC2)c1`, the inhibition is 4.7% (inactive).

On to `COc1ccc(N2CCN(CC(=O)Nc3ccc(C)cc3)CC2)cc1`, for which the inhibition is 6.34% (inactive).

Turning to `COc1ccc(NC(=O)c2ccc(NC(=O)CN3CCN(c4ccccc4)CC3)cc2)cc1`, the inhibition is -2.48% (inactive).

Take `O=C(CNCC1CCCO1)Nc1ccccc1N1CCCCCC1` (stereo not given): the inhibition was 15.5% (inactive).

Consider `CCN1CCN(CCC(=O)Nc2ccc3c(c2)OCO3)CC1`, for which the inhibition is -5.95% (inactive).

`CC1(C)CC(=O)C=C(NCCN2CCN(C(=S)Nc3ccccc3)CC2)C1`: the inhibition is 7.52% (inactive).

Regarding `Cc1ccc(NS(=O)(=O)c2ccc3c(c2)NC(=O)C(C)C(=O)N3)c(Br)c1` (stereo not given), the inhibition was -1.09% (inactive).

Take `Cc1onc(-c2ccccc2)c1C(=O)c1c[nH]c(C(=O)NCc2ccccn2)c1`: the inhibition was 3.33% (inactive).

Consider `c1ccc(NN(Cc2ccccn2)c2ccccc2)cc1`, for which the inhibition is -6.65% (inactive).

`O=C(CCC(=O)c1cccs1)Nc1ncccc1O`: the inhibition was 11.4% (inactive).

In the case of `CCOC(CCNC(=O)c1cn(CC(C)C)c(=O)c2c1c1ccccc1n2C)OCC`, the inhibition was 17.2% (inactive).

With `CC(=O)Nc1cccc(Oc2cc(C#N)c(C#N)cc2N2CCCCCC2)c1`, the inhibition was 5.07% (inactive).

As for `CC1CCCCN1CC(=O)Nc1ccc(Oc2ccccc2)cc1` (stereo not given), the inhibition is 9.36% (inactive).

With `O=C(CN1CCN(c2ccccc2)CC1)Nc1ccc2c(c1)OCCO2`, the inhibition is 0.3% (inactive).

In the case of `O=C(CNC1CCCC1)Nc1ccc(S(=O)(=O)N2CCCCC2)cc1`, the inhibition is 3.94% (inactive).

For the compound `CC1CCCCN1CC(=O)Nc1ccc2c(c1)OCO2` (stereo not given), the inhibition was 31% (inactive).

As for `O=C(CNC1CCCCC1)Nc1ccc(Cl)cc1`, the inhibition was 1.58% (inactive).

On to `O=C(CNCc1ccccc1Cl)Nc1ccc2c(c1)OCCO2`, for which the inhibition was 29.9% (inactive).

As to `O=C(CSCc1ccc(Cl)cc1)Nc1ccc2c(c1)OCCO2`, the inhibition was 5.15% (inactive).

As for `O=C(CN1CCN(c2ccc(F)cc2)CC1)Nc1ccc2c(c1)OCCO2`, the inhibition was 9.33% (inactive).

Consider `CCC(=O)Nc1ccc(NC(=O)CSc2nnnn2CC)cc1C`, for which the inhibition was 6.52% (inactive).

Take `CCOC(=O)COc1ccc(S(=O)(=O)N2CCN(c3ccccc3)CC2)cc1`: the inhibition is 8.59% (inactive).

`O=C(CSc1nnc(-c2ccccc2)c(-c2ccccc2)n1)Nc1ccc(Br)cn1`: the inhibition was 4.25% (inactive).

For the compound `Cn1c(=O)[nH]c(=O)c2c1nc(Br)n2C/C=N/Nc1ccccc1`, the inhibition is 3.62% (inactive).

In the case of `COc1ccc(N(CC(=O)Nc2ccc3c(c2)OCCO3)S(=O)(=O)c2cccnc2)cc1`, the inhibition is -11.8% (inactive).

In the case of `CC(=O)c1ccc(S(=O)(=O)NCCC(=O)NCCc2c[nH]c3ccccc23)cc1`, the inhibition is 3.35% (inactive).

As for `CCCCOC(=O)C1=C(C)Nc2ncnn2C1c1ccc(OC)c(OC)c1OC` (stereo not given), the inhibition was 0.42% (inactive).

With `O=C(CN1CCCCC1)Nc1ccccc1`, the inhibition is -4.92% (inactive).

As for `O=C(CNC1CCCCCC1)Nc1ccccc1N1CCCCC1`, the inhibition is 8.73% (inactive).

As to `O=C(CNCC1CCCO1)Nc1ccccc1N1CCOCC1` (stereo not given), the inhibition was 22% (inactive).

For `COc1ccccc1N1CCN(Cc2cc3c(cc2Br)OCCO3)CC1`, the inhibition was 2.26% (inactive).

Turning to `COc1ccc(N2CCN(Cc3cc4c(cc3Br)OCCO4)CC2)cc1`, the inhibition was 4.68% (inactive).

For the compound `O=C(CN1CCCCCC1)Nc1ccc(Br)cc1`, the inhibition was 5.51% (inactive).

For `Cc1ccc(NC(=O)c2cnccn2)cc1S(=O)(=O)N1CCCCCC1`, the inhibition was 6.35% (inactive).

As to `COc1ccc(-c2nc(NC3=NCCCCC3)sc2C)cc1`, the inhibition is 6.19% (inactive).

For the compound `CCCNC(=O)c1onc(CSc2ccc(Cl)cc2)c1C(=O)NCC1CC1`, the inhibition was 7.59% (inactive).

In the case of `COC(=O)c1ccc(NC(=O)c2cn(-c3ccccc3)nc2-c2ccncc2)cc1`, the inhibition was -0.99% (inactive).

As for `CN(C)c1ccc2c3c(ccc(N(C)C)c13)COC2`, the inhibition was -1.08% (inactive).

As to `CN=Cc1nc(-c2ccccc2)oc1O`, the inhibition was 10.2% (inactive).

For the compound `CC(C)(C)N=Cc1cc(-c2ccccc2)sc1O`, the inhibition was 7.65% (inactive).

`CCCn1c(N2CCN(C(=O)N3CCCCC3)CC2)nc2ccccc21`: the inhibition is -9.24% (inactive).

With `C#CCOCCOCCOCCNc1nc(N2CCN(C(=O)C([C@@H](C)O)n3cc([C@@H](N)CCCCN)nn3)CC2)nc(N2CCN(C(=O)C([C@@H](C)O)n3cc([C@@H](N)CCCCN)nn3)CC2)n1` (stereo not given in full), the inhibition is 27.4% (inactive).

With `C#CCOCCOCCOCCNc1nc(N2CCN(C(=O)CCCCCCCCCCNC(=O)[C@@H](CCSC)n3cc(CCO)nn3)CC2)nc(N2CCN(C(=O)CCCCCCCCCCNC(=O)[C@H](CCC(=O)O)n3cc(CCCCCN)nn3)CC2)n1`, the inhibition is 8.01% (inactive).

Regarding `C#CCOCCOCCOCCNc1nc(N2CCN(C(=O)C([C@@H](C)O)n3cc([C@@H](N)CCCCN)nn3)CC2)nc(N2CCN(C(=O)[C@H](CCCCN)n3cc([C@@H](N)CC(N)=O)nn3)CC2)n1` (stereo not given in full), the inhibition was 30.2% (inactive).

Turning to `C#CCOCCOCCOCCNc1nc(N2CCN(C(=O)CCCCCCCCCCNC(=O)[C@@H](CCSC)n3cc(CCO)nn3)CC2)nc(N2CCN(C(=O)CCCCCCCCCCNC(=O)[C@H](CCSC)n3cc(CCO)nn3)CC2)n1`, the inhibition was -2.72% (inactive).

Turning to `C#CCOCCOCCOCCNc1nc(N2CCN(C(=O)[C@H](CCC(=O)O)n3cc([C@@H](N)CCCCN)nn3)CC2)nc(N2CCN(C(=O)[C@H](CCC(=O)O)n3cc([C@@H](N)CCCCN)nn3)CC2)n1`, the inhibition was 3.63% (inactive).

In the case of `C#CCOCCOCCOCCNc1nc(N2CCN(C(=O)[C@H](CCC(=O)O)n3cc(CN)nn3)CC2)nc(N2CCN(C(=O)[C@H](CCCCN)n3cc([C@@H](N)CC(N)=O)nn3)CC2)n1`, the inhibition was 8.54% (inactive).

For `C#CCOCCOCCOCCNc1nc(N2CCOCC2)nc(N2CCN(C(=O)[C@H](CCCCN)n3cc(CN)nn3)CC2)n1`, the inhibition was 20.9% (inactive).

As to `C#CCOCCOCCOCCNc1nc(N2CCN(C(=O)[C@H](CCCCN)n3cc(CN)nn3)CC2)nc(N2CCN(C(=O)[C@H](CCC(=O)O)n3cc(CN)nn3)CC2)n1`, the inhibition is 10.3% (inactive).

As to `COc1ccc(S(=O)(=O)N2CCN(c3ncccn3)CC2)cc1`, the inhibition was -2.15% (inactive).

Regarding `COc1ccc(NC(=O)c2ccc(N3CCCC3=O)cc2)cc1Cl`, the inhibition is -8.17% (inactive).

With `Cc1ccc(SCC(=O)Nc2ccc(N3CCOCC3)cc2)cc1`, the inhibition is 9.38% (inactive).

`Cc1ccc(Cn2ccc(NC(=O)c3noc4c3CCCC4)n2)cc1`: the inhibition was -0.93% (inactive).

`Cc1cc(C(F)(F)F)nn1Cc1n[nH]c(=S)n1Cc1ccccc1`: the inhibition was 8.02% (inactive).

Regarding `CCC(O)CNC(=O)NC(=C(Cl)Cl)c1ccc(C)c(F)c1` (stereo not given), the inhibition is -0.09% (inactive).

`O=C(N/N=C\c1cccc(Cl)c1)c1n[nH]c2c1CCCC2`: the inhibition was 2.96% (inactive).

Take `CCOC(=O)CNC(=O)C(=O)c1c(O)[nH]c2ccccc12`: the inhibition is 15.3% (inactive).

Consider `Cc1ccc2c(COC(=O)C34CC5CC(CC(C5)C3)C4)cc(=O)oc2c1`, for which the inhibition was 0.94% (inactive).

With `Cc1ccc(NCC(=O)c2ccccc2)cc1Cl`, the inhibition was 3.37% (inactive).

In the case of `Cc1ccc(S(=O)(=O)NC(=O)Nc2ccc(F)c(F)c2)cc1`, the inhibition is 8.4% (inactive).

Regarding `COc1cc(NC(=O)NS(=O)(=O)c2ccc(C)cc2)cc(OC)c1`, the inhibition was 4.34% (inactive).

For `COc1ccc(N2CCN(CC(=O)c3c[nH]c4ccccc34)CC2)cc1`, the inhibition was -4.34% (inactive).

Take `CNC(=O)CSc1nc2sccc2c(=O)n1-c1ccccc1`: the inhibition is 4.24% (inactive).

As to `CN(C)c1ccc(NC(=O)c2sc(SCC(=O)Nc3ccc(Br)cc3)nc2N)cc1`, the inhibition was 10.8% (inactive).

Regarding `COc1ccc(NC(=O)CSc2nc(N)c(C(=O)Nc3ccc(N(C)C)cc3)s2)cc1`, the inhibition is 16.4% (inactive).

For the compound `CCN(CC)C(=O)CSc1nc(N)c(C(=O)Nc2ccc(OC)cc2)s1`, the inhibition was 14% (inactive).

Regarding `Cc1nnc(SCC(=O)Nc2nccs2)s1`, the inhibition was 1.9% (inactive).

In the case of `Cc1cc(C)cc(OCC(=O)OCC(=O)NC2CC2)c1`, the inhibition is -3.46% (inactive).

What is called inhibition is the relative decrease from the control value, in per cent.
